Rows were chosen to be rich in hits. Some 0.54% of all compounds tested hit in one or more screens of this group.
Rtt109 HAT inh: blocks Candida albicans Rtt109/Vps75 acetyltransferase activity; hit rate 0.16% among 330,000; AID 540336; purified Rtt109/Vps75, ThioGlo CoA-SH fluorescence, 4 h; inhibition, % at 34.9 µM;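 active = inhibition of at least 50% in every replicate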
Efflux pump mplx: blocks antifungal efflux pumps in multiplex yeast assay. inhibition, % at 10 µM. AID 485275. S. cerevisiae Candida pump triplex, Nile Red efflux. hit rate 0.44% among 330,000;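 active = plate passing quality check with inhibition over a set limit, or well fluorescence over plate mean plus 4 SD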;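 also: Nile Red retained in pooled yeast measured as flow cytometry median fluorescence; 0% = buffer negative control and 100% = Enniatin B positive control; higher means more Nile Red kept so more efflux inhibition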
PDI turbidity: PDI (human) enzyme inhibition. P07237. hit rate 0.052% among 350,000. inhibition, % at 10 µM. PDI insulin aggregation turbidity, A650, 90 min;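 active = mean inhibition across replicates of 30% or more, whatever share of single replicates reach that level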
Target sequence (P07237 whole entry, looked up): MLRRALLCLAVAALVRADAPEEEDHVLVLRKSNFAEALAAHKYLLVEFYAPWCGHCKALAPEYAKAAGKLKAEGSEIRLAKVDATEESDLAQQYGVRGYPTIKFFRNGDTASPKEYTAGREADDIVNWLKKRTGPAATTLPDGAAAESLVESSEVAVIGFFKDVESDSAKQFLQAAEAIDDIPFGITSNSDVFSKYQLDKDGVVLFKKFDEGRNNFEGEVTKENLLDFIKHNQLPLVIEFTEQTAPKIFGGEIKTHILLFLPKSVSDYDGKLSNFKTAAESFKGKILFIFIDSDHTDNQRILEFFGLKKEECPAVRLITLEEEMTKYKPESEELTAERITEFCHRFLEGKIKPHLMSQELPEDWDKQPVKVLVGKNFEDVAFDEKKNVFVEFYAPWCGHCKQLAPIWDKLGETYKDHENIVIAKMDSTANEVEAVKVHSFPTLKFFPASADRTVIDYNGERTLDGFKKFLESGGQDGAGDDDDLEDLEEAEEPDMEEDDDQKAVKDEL
PvdQ inh: blocks Pseudomonas aeruginosa PvdQ acylase activity | purified PvdQ acylase, fluorescence plate reader | inhibition, % at 10 µM | hit rate 0.063% among 340,000; in the data active = inhibition above about 30%, passing the limit was not always enough;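 also: 0% = vehicle neutral wells and 100% = reference inhibitor wells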
ERp5 block: blocks human ERp5 reductase activity on insulin | Q15084 | ERp5 insulin aggregation, absorbance 650 nm, 90 min | inhibition, % at 9.99 µM | hit rate 0.05% among 350,000 | AID 651711;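 active = mean replicate inhibition above about 25%, with every replicate also reaching it, limit read from the data, passing the limit was not always enough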
The depositor's hits bear a star.

`O=C(COC(=O)c1cnccn1)c1ccc([N+](=O)[O-])cc1` gave Rtt109 HAT inh 137*, Efflux pump mplx 0, PDI turbidity -17, PvdQ inh -6 and ERp5 block -1.
Screening COc1ccc(CN(CCC(c2ccccc2)c2ccc(OC(C)C)cc2)C(=O)CCl)cc1OC (stereo not given) returned Rtt109 HAT inh 4, Efflux pump mplx 0, PDI turbidity 86* and PvdQ inh -7.
`C[C@@H]1CN([C@H](C)CO)C(=O)c2cc(-c3ccncc3)cnc2O[C@@H]1CN(C)C(=O)c1cccc(F)c1` gave ERp5 block -2.
Screening Nc1c2c(nc3ccc(Br)cc13)N(C1CCCCC1)CC2 returned Efflux pump mplx 2.4*.
Screening CO[C@@H]1CC[C@@H]2CCN(C)C(=O)[C@@H](C)[C@H](OC)CN(C)C(=O)c3cc(C#N)ccc3OC[C@@H]1O2 returned ERp5 block -3.
O=C(CCC1CCCCC1)NCCN1C2=NC[C@H](Cc3ccc(O)cc3)N2C[C@H]1Cc1ccc(O)cc1 was read as Rtt109 HAT inh 29, PDI turbidity 34*, PvdQ inh -16 and ERp5 block 0.
Screening CC(NC(=O)/C=C/c1ccco1)c1nc2ccccc2n1Cc1ccccc1F (stereo not given) returned Rtt109 HAT inh -5, Efflux pump mplx 0, PDI turbidity -8 and PvdQ inh -13.
For CCOC(=O)c1c(N2C(=O)C=CC2=O)sc(C)c1C the results were Rtt109 HAT inh 69*, Efflux pump mplx 0, PDI turbidity -1 and PvdQ inh -15.
Screening COc1ccc(CCNC(=O)/C(C#N)=C/c2ccc(OCC(=O)NCC3CCCO3)cc2)cc1OC (stereo not given) returned Rtt109 HAT inh -7, Efflux pump mplx 0, PDI turbidity 4, PvdQ inh 35* and ERp5 block 3.
`C[C@@H]1CN([C@H](C)CO)S(=O)(=O)c2ccc(C#CC3CC3)cc2O[C@@H]1CN(C)S(C)(=O)=O` gave ERp5 block 3.
Screening O=C(O)c1ccccc1NS(=O)(=O)c1cccc(-n2sc3ccccc3c2=O)c1 returned Rtt109 HAT inh 153*, Efflux pump mplx 0, PDI turbidity -19, PvdQ inh -13 and ERp5 block -1.
`Cc1ccc2nc(-c3ccc(O)cc3)oc2c1` gave Rtt109 HAT inh -10, Efflux pump mplx 0, PDI turbidity 7, PvdQ inh 32* and ERp5 block -3.
For O=C(c1cccc(F)c1)N1CC2(C1)[C@H](c1ccccc1)[C@@H](CO)N2C(=O)C1CCC1 the results were ERp5 block -5.
For COc1ccc2c3c(n(C)c2c1)[C@H](CO)N(S(C)(=O)=O)CC31CN(C(=O)Nc2cccc(F)c2)C1 the results were ERp5 block 7.
Screening CCOc1cc(/C=N/NC(=O)CSc2nncn2C)ccc1OCc1cccc(C)c1 returned Rtt109 HAT inh 50*, Efflux pump mplx -1, PDI turbidity -13 and PvdQ inh 9.
CC(=O)N(CCC(Cc1ccccc1)c1ccco1)Cc1ccco1 (stereo not given) was read as Rtt109 HAT inh 53*, Efflux pump mplx 0, PDI turbidity 10, PvdQ inh -7 and ERp5 block -3.
CS(=O)(=O)N1CCN(c2ccc(NC(=O)CSc3ccc(Cl)cc3)cc2)CC1 was read as Rtt109 HAT inh 9, Efflux pump mplx 0, PDI turbidity -1, PvdQ inh -14 and ERp5 block 5.
For CNC[C@@H]1OCCCC[C@H](C)Oc2ccc(NC(=O)Nc3ccccc3)cc2C(=O)N([C@@H](C)CO)C[C@@H]1C the results were ERp5 block -6.
For CC(=O)OCCNc1cc(Sc2nc3ccccc3[nH]2)c2nonc2c1[N+](=O)[O-] the results were Rtt109 HAT inh 70*, Efflux pump mplx 0, PDI turbidity 5 and PvdQ inh 12.
`CC1Cc2cc(S(=O)(=O)N3CCC(C(=O)N(C)Cc4ccco4)CC3)ccc2N1C(=O)C1CCC1` (stereo not given) gave Rtt109 HAT inh 50*, Efflux pump mplx 0, PDI turbidity -4, PvdQ inh -1 and ERp5 block 5.
For CCOC(=O)c1cc2c(N)c(C(=O)c3cc(C#N)c(SC)nc3C)sc2nc1C the results were Rtt109 HAT inh 62*, Efflux pump mplx -2, PDI turbidity 2 and PvdQ inh 7.
Screening Cc1ccc(-n2c(O)c(C=NCc3ccccn3)c3ccccc3c2=O)cc1C returned Rtt109 HAT inh 62*, Efflux pump mplx 0, PDI turbidity 21, PvdQ inh 11 and ERp5 block 2.
`O=C(C[C@@H]1CC[C@@H]2[C@H](COC[C@@H](O)CN2C(=O)Nc2ccc(C(F)(F)F)cc2)O1)NC1Cc2ccccc2C1` gave ERp5 block -3.
Cc1ccc(NC(=O)c2ccc(-n3cccn3)c([N+](=O)[O-])c2)cc1 was read as Rtt109 HAT inh -4, Efflux pump mplx 0, PDI turbidity -1 and PvdQ inh 5.
Screening CN(C)S(=O)(=O)n1cc(/C=C(\NC(=O)c2ccccc2)C(=O)N2CCCC2)c2ccccc21 returned Rtt109 HAT inh 74*, Efflux pump mplx 0, PDI turbidity -1, PvdQ inh 10 and ERp5 block -7.
`O=C1C(Cl)=C(Nc2ccccc2O)C(=O)N1c1ccccc1` gave Rtt109 HAT inh 1, Efflux pump mplx 0, PDI turbidity 0 and PvdQ inh -4.
Screening Cc1ccc(-c2ccc([C@H]3[C@@H](CO)N4C(=O)CN(C(=O)c5ccncc5)C[C@@H]34)cc2)cc1 returned ERp5 block 6.
`CCOC(=O)c1c(NC(=O)c2ccncc2)sc(C)c1C` gave Rtt109 HAT inh 13, Efflux pump mplx 0, PDI turbidity 1, PvdQ inh -14 and ERp5 block -12.
For Cc1cccc(N2C(S)=C(C#N)C(=O)NC2c2cccs2)c1 (stereo not given) the results were Rtt109 HAT inh 121*, Efflux pump mplx 0, PDI turbidity 3 and PvdQ inh -11.
For C[C@H](CO)N1C[C@H](C)[C@H](CN(C)C(=O)Nc2ccccc2)Oc2ccc(NC(=O)CCCCCC(=O)Nc3ccccc3N)cc2C1=O the results were ERp5 block 5.
`CC(=O)c1ccc(OCCCC(=O)Nc2ccc(Cl)c(S(=O)(=O)N3CCOCC3)c2)cc1` gave Rtt109 HAT inh 10, PDI turbidity -2, PvdQ inh 3 and ERp5 block 4.
For CCCNC(=O)[C@H]1[C@H](CO)[C@H]2Cn3c(ccc(-c4cccnc4)c3=O)[C@H]2N1Cc1cocn1 the results were ERp5 block 3.
O/C=c1\ccc2cccc3nc(C(F)(F)F)nc1c23 was read as Rtt109 HAT inh -7, Efflux pump mplx 3.0*, PDI turbidity -2, PvdQ inh -11 and ERp5 block 2.
Screening O=C(/C=C/c1ccc(Br)cc1)c1ccco1 returned Rtt109 HAT inh 2, Efflux pump mplx 0, PDI turbidity -12, PvdQ inh 56* and ERp5 block 3.
